“And” between values parts separate entries of the source, which are not always exact repeats. Equal values may be shown once. This is part of a sample that, as a whole, favours compounds with a hit. Of some 83,000 tested, about 20% had one in any assay.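 Method: cells in 96-well plates; compound added at one concentration; 48 h incubation; percent growth measured; values under 10 scored active.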 A number with no mark means an inactive call. The source made the active and inactive calls.
Test system: MDA-MB-468 breast
Assay: NCI-60 one-dose screen, 48 h (100 = growth as untreated, 0 = no growth, -100 = all killed)
Conditions: 10 µM unless noted

SMILES	growth
CCN(CC)c1ccc2cc(NC(=O)OCCNC(=O)CCNC(=O)[C@H](CC(C)C)NC(=O)C(C)(C)NC(=O)C(C)(C)NC(=O)[C@H](CC(C)C)NC(=O)CCNC(=O)C(C)(C)NC(=O)[C@H](CC(C)C)NC(=O)CCNC(=O)[C@@](C)(CC)NC(=O)[C@H](C)NC(=O)CCNC(=O)C(C)(C)NC(=O)[C@H](C)NC(=O)[C@@H]3CCCN3C(=O)[C@@](C)(CC)NC(=O)[C@H](Cc3ccccc3)NC(=O)C3CCCN3C(=O)C(C)(C)NC(=O)C3CCCN3C(=O)C(C)(C)NC(C)=O)c(=O)oc2c1 (stereo partly specified)	-83% (active)
Cc1cn(-c2cc(F)cc(NC(=O)c3ccc(C)c(Nc4nccc(-c5cccnc5)n4)c3)c2)cn1	-63.4% (active)
O=C(N/N=C\c1cc(Cl)ccc1O)N/N=C/c1cc(Cl)ccc1O	61.5%
Cn1ccnc1C(=O)/C=C/c1ccc(CNC(=O)c2ccc(F)cc2)cc1	-29.1% (active)
Cc1nnc(-c2ccc3c(c2)nc(/C=C/c2ccccc2)n3C2CCCCC2)o1	91.3%
NNC(=O)Cc1ccccc1	92.3%
Brc1cc(-c2cc(-c3ccc4c(c3)OC=CO4)[nH]n2)cs1	30%
CCN1C(=O)N(c2ccccc2)C2NN=c3s/c(=C4\C(=O)N(C(C)C)c5ccccc54)c(=O)n3C21 (stereo unspecified)	21.4%
O=[N+]([O-])c1ccc(Br)o1	105%
O/N=C/c1ccc(O)cc1O	121%
C=CC(C)C(C)(C)O (stereo unspecified)	106%
O=C(NCCCl)c1cc(Cl)cc(Cl)c1	108%
Cn1c(=O)c2c3c(oc2c2ccccc21)C(=O)c1ccccc1C3=O	-9.91% (active)
CCc1ccc(-c2ccc(Nc3ccccc3)nn2)cc1S(N)(=O)=O	34.4%
COc1ccc(-c2nn(-c3ccc(NC(=O)c4ccc(Cl)c(Cl)c4)cc3)cc2-c2ccncc2)cc1Cl	47%
COc1ccc(C2=NN(C(=O)c3cc(-c4ccc(C)cc4)nc4ccccc34)C(c3cc(-c4ccccc4)nn3-c3ccccc3)C2)cc1 (stereo unspecified)	98.1%
CC[C@H](Nc1ncnc2nc[nH]c12)c1nc2cccc(F)c2c(=O)n1-c1ccccc1	3.98% (active)
CCc1ccccc1-n1c(N)c(C#N)c(-c2ccc(Cl)cc2)c(C#N)c1=O	98.8%

SMILES	growth
Cc1ccc(Nc2nc(N)c3ccccc3n2)cc1Cl	48%
C#CCOc1ccc(/C=N/Nc2nc(-c3cc4cc(Br)cc(Br)c4oc3=O)cs2)cc1	106%
O=C(Nc1cccc(-n2ccc3c(NC(=O)c4ccccc4)nccc32)c1)c1ccc(Cl)c(Cl)c1	-94.1% (active)
COc1ccc(N(C)c2nc(Cl)nc3cnn(C)c23)cc1	26.9%
O=C(Cn1nncc1CN1C(=O)CSC1=O)Nc1ccc(F)cc1	104%
C=CN(C(=O)N1CCN(c2cc3c(cc2F)c(=O)c(C(=O)O)cn3C2CC2)CC1)c1nc(-c2ccccc2)cs1	100%
COc1cc(OCc2cccc(-c3ccc(C(O)c4nccs4)cc3)c2C)cc(OC)c1C=O (stereo unspecified)	-36.5% (active)
CN(CC(=O)N(Cc1ccc(C2CCCCC2)cc1)c1ccc(C(=O)NO)cc1)S(=O)(=O)c1c(F)c(F)c(F)c(F)c1F	-36.3% (active)
Oc1cccc(-c2nc3sccn3c2-c2ccncn2)c1	83%
Cn1cnc2nc(Cl)nc(Cl)c21	21.7%
CC(=O)Nc1nc(C)c(C(=O)NNC(=O)Nc2ccccc2)s1	61.4%
COc1cc2c(cc1OC)-c1c(oc3c4c(ccc3c1=O)OC(C)(C)C=C4)CO2	19.2%
CC(=O)N1N=C(CCC(=O)c2nc3ccc([N+](=O)[O-])cc3[nH]2)OC1c1ccc(O)cc1 (stereo unspecified)	108%
O=C(O)CCCCc1ccc([N+](=O)[O-])cc1	107% and 115%
Cn1cc(-c2nc(-c3c[nH]c4c(Cl)nccc34)cs2)c2ccccc21	8.74% (active)
CNC(=O)c1cc(Oc2ccc3nc(NC(=O)c4cccc(OC(F)(F)F)c4)sc3c2)ccn1	46%
Cc1nc2cc(-c3nn(C(C)C)c4ncnc(N)c34)ccc2o1	-37.7% (active)
COc1ccc2nc3cc(Cl)ccc3c(Nc3cc(CN4CCCC4)c(O)c(CN4CCCC4)c3)c2n1	-53.3% (active)
